# Data published in a collection of fitness landscapes (doi:10.1016/j.celrep.2020.107928).
# The full ranking holds about 81,000 sequences; the median of “one-hybrid fitness for binding parS DNA” is about -0.17, and the highest 2% start at about 0.51. The full list was thinned out, with the highest values kept by preference.
# B1: Caulobacter ParB omega fusion; a variant is named by its letters at X, in order, B8GW30 (parent)
# chain: MESVVVGEPGMSEGRRGLGRGLSALLGEVDAAPAQAPGEQLGGSREAPIEILQRNPDQPRRTFREEDLEDLSNSIREKGVLQPILVRPSPDTAGEYQIVAGERAWRAAQRAGLKTVPIMVRELDDLAVLEIGIIENVQRADLNVLEEALSYKVLMEKFERTQENIAQTIGKSXSHVANXMRLLXLPDEVQSYLVSGELTAXHARAIAAAADPVALAKQIIEGGLSVRETEALARKAPNLSAGKSKGGRPPRVKDTDTQALESDLSSVLGLDVSIDHRGSTGTLTITYATLEQLDDLCNRLTRGI
# Variants of: B1
# Assay: one-hybrid fitness for binding parS DNA (scaled: cognate 1, non-cognate 0); higher = stronger binding
# Settings: with parS DNA site
# Outline: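 On M9-minus-histidine containing 0.1 mM IPTG and 5 mM 3-AT, E. coli USO cells with a HIS3 reporter, site 19 bp from the promoter, grew 48 hours at 37°C to select Caulobacter ParB libraries randomised at four specificity codons. Plasmids from before and after were Illumina-sequenced, with three replicate libraries pooled and variants under 10 reads left out. Fitness is the log change in variant-to-wild-type read ratio, rescaled against cognate and non-cognate.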
row,Variant,one-hybrid fitness for binding parS DNA
1,AIHE,≤ 0.2
2,NKPL,≤ 0.2
3,WVGM,≤ 0.2
4,CMEW,≤ 0.2
5,NDFI,≤ 0.2
6,KPTT,≤ 0.2
7,WGPD,≤ 0.2
8,RKGN,0.429
9,RHGS,0.888
10,RTGS,0.92
11,RKGS,0.833
12,RHGN,0.363
13,RTGN,0.44
14,RKGD,≤ 0.2
15,RHGD,≤ 0.2
16,RIGN,0.477
17,RIGP,≤ 0.2
18,RTGD,≤ 0.2
19,RIGS,0.959
20,NELG,≤ 0.2
21,VCTS,≤ 0.2
22,QDQT,≤ 0.2
23,APQI,≤ 0.2
24,TGHY,≤ 0.2
25,LTYE,≤ 0.2

row,Variant,one-hybrid fitness for binding parS DNA
1,FDTS,≤ 0.2
2,VQYL,≤ 0.2
3,GTNP,≤ 0.2
4,RSGN,0.46
5,RCGY,0.43
6,RIGY,0.51
7,RSGS,0.983
8,RSGD,≤ 0.2
9,LCDD,≤ 0.2
10,TNCY,≤ 0.2
11,FSDT,≤ 0.2
12,KCRM,≤ 0.2
13,RMPT,0.625
14,RMPH,≤ 0.2
15,RMIK,≤ 0.2
16,RMPR,≤ 0.2
17,RMIT,0.752
18,RMIQ,≤ 0.2
19,VQYW,≤ 0.2
20,INEC,≤ 0.2
21,RQWY,0.418
22,TEPE,≤ 0.2
23,RSAN,0.426
24,RSAC,0.932
25,REAC,≤ 0.2

row,Variant,one-hybrid fitness for binding parS DNA
1,RSAH,0.226
2,RCAC,1.02
3,RPAC,≤ 0.2
4,IILS,≤ 0.2
5,TCRI,≤ 0.2
6,KHHT,≤ 0.2
7,HMNT,≤ 0.2
8,RTPP,≤ 0.2
9,RTPG,0.764
10,RTIF,0.233
11,RTIK,≤ 0.2
12,RTIG,0.98
13,RTPQ,≤ 0.2
14,KRWW,≤ 0.2
15,KLNR,≤ 0.2
16,RHAA,0.534
17,RHFA,0.516
18,NHAA,≤ 0.2
19,VDYT,≤ 0.2
20,NQNT,≤ 0.2
21,HAPR,≤ 0.2
22,EKTR,≤ 0.2
23,RFKA,0.571
24,DHKA,≤ 0.2
25,RWYA,0.348

row,Variant,one-hybrid fitness for binding parS DNA
1,RWKA,0.574
2,RWVA,0.329
3,RGKA,0.475
4,RHVA,0.499
5,RCKA,0.844
6,PFKA,≤ 0.2
7,RFVA,0.44
8,RPKA,≤ 0.2
9,RHKA,0.692
10,KSVS,≤ 0.2
11,ATSF,≤ 0.2
12,PVTI,≤ 0.2
13,GNRN,≤ 0.2
14,MTHT,≤ 0.2
15,IATE,≤ 0.2
16,REKA,≤ 0.2
17,RDKA,≤ 0.2
18,RSKA,0.716
19,QRTQ,≤ 0.2
20,GFIG,≤ 0.2
21,RLSM,0.329
22,RLRT,0.834
23,RLWH,0.3
24,RLRM,0.376
25,RLGF,0.278

row,Variant,one-hybrid fitness for binding parS DNA
1,RLST,0.939
2,RLWT,0.889
3,RLSK,≤ 0.2
4,RLGR,≤ 0.2
5,RLWP,0.201
6,RLRR,≤ 0.2
7,RLGT,0.925
8,FKLC,≤ 0.2
9,YRAS,0.283
10,WVWC,≤ 0.2
11,TRNR,≤ 0.2
12,QCLA,≤ 0.2
13,HCDK,≤ 0.2
14,RLCD,≤ 0.2
15,RLLD,0.231
16,RLLT,0.961
17,RLLP,≤ 0.2
18,RLYM,0.364
19,RLYQ,≤ 0.2
20,RLCT,0.923
21,RLCP,≤ 0.2
22,RLQK,≤ 0.2
23,RLQT,0.946
24,RLYT,0.943
25,RLQF,0.229

row,Variant,one-hybrid fitness for binding parS DNA
1,YINM,≤ 0.2
2,QHNA,≤ 0.2
3,HQSH,≤ 0.2
4,KQRG,≤ 0.2
5,FYRR,≤ 0.2
6,EMVC,≤ 0.2
7,TCPF,≤ 0.2
8,RLHY,0.473
9,RLHT,0.937
10,RLHR,≤ 0.2
11,RHNG,0.953
12,RHYG,0.95
13,RHNF,≤ 0.2
14,REQG,≤ 0.2
15,RHIG,0.705
16,RHPG,0.451
17,RHYP,≤ 0.2
18,RHYD,≤ 0.2
19,RHQG,0.973
20,RHQR,≤ 0.2
21,RHNR,≤ 0.2
22,RHIF,≤ 0.2
23,HCSV,≤ 0.2
24,DCCS,≤ 0.2
25,HYWT,≤ 0.2

row,Variant,one-hybrid fitness for binding parS DNA
1,QSAL,≤ 0.2
2,FRKP,≤ 0.2
3,GIVG,≤ 0.2
4,PFTT,≤ 0.2
5,ALPV,≤ 0.2
6,QCAF,≤ 0.2
7,RHCM,≤ 0.2
8,RHDG,0.917
9,RHLG,0.967
10,RHLQ,≤ 0.2
11,RHDN,0.33
12,RHLF,0.23
13,RHDD,≤ 0.2
14,RHCK,≤ 0.2
15,RHHG,0.967
16,RHHK,≤ 0.2
17,RHHQ,≤ 0.2
18,RHCG,0.95
19,KRLV,≤ 0.2
20,YFQT,≤ 0.2
21,TWNC,≤ 0.2
22,KIDC,≤ 0.2
23,YREL,≤ 0.2
24,QRPG,≤ 0.2
25,ANRV,≤ 0.2

row,Variant,one-hybrid fitness for binding parS DNA
1,RHRG,0.903
2,RHGG,0.939
3,RHRH,0.232
4,RHGH,≤ 0.2
5,RHSG,0.958
6,RHRP,≤ 0.2
7,RHSR,≤ 0.2
8,RHSQ,≤ 0.2
9,RHGP,≤ 0.2
10,KVHG,≤ 0.2
11,IAKA,≤ 0.2
12,MESK,≤ 0.2
13,TRMT,≤ 0.2
14,GQVV,≤ 0.2
15,AIVR,≤ 0.2
16,KQMS,≤ 0.2
17,GWHV,≤ 0.2
18,VEGN,≤ 0.2
19,TSSY,≤ 0.2
20,DLDA,≤ 0.2
21,NLCA,≤ 0.2
22,RLCA,0.609
23,DLYA,≤ 0.2
24,RLDA,0.588
25,RLYA,0.607

row,Variant,one-hybrid fitness for binding parS DNA
1,RLNA,0.62
2,RDNA,≤ 0.2
3,ALYA,≤ 0.2
4,NLNA,≤ 0.2
5,DLCA,≤ 0.2
6,ASVG,≤ 0.2
7,YGDG,≤ 0.2
8,VARP,≤ 0.2
9,TRNE,≤ 0.2
10,SERK,≤ 0.2
11,TYPS,≤ 0.2
12,QKME,≤ 0.2
13,QGRS,≤ 0.2
14,LGAW,≤ 0.2
15,LDKA,≤ 0.2
16,WVHI,≤ 0.2
17,NLRA,≤ 0.2
18,DLRA,≤ 0.2
19,RLRA,0.727
20,SEQC,≤ 0.2
21,TFQR,≤ 0.2
22,NICA,≤ 0.2
23,RIYA,0.613
24,RIPA,0.29
25,NISA,≤ 0.2

row,Variant,one-hybrid fitness for binding parS DNA
1,RIIA,0.499
2,RISA,0.608
3,RILA,0.576
4,RICA,0.525
5,HSNV,≤ 0.2
6,QGKW,≤ 0.2
7,YPTH,≤ 0.2
8,PDPT,≤ 0.2
9,YNHR,≤ 0.2
10,PMSC,≤ 0.2
11,NLLT,≤ 0.2
12,NQHT,≤ 0.2
13,WWRT,≤ 0.2
14,PCFG,≤ 0.2
15,YQHR,≤ 0.2
16,RIEA,0.451
17,RIGA,0.661
18,NIRA,≤ 0.2
19,RIQA,0.576
20,RIHA,0.574
21,RIRA,0.672
22,TSST,≤ 0.2
23,VTVI,≤ 0.2
24,IMSG,≤ 0.2
25,ENNW,≤ 0.2

row,Variant,one-hybrid fitness for binding parS DNA
1,TFVM,≤ 0.2
2,KSAC,≤ 0.2
3,DWTC,≤ 0.2
4,TPML,≤ 0.2
5,CISV,≤ 0.2
6,RIWA,0.539
7,THES,≤ 0.2
8,MCDC,≤ 0.2
9,NYQC,≤ 0.2
10,NSQY,≤ 0.2
11,HMPR,≤ 0.2
12,PPDT,≤ 0.2
13,ARRF,≤ 0.2
14,RQRH,0.249
15,RQRP,≤ 0.2
16,RQWK,≤ 0.2
17,RQWM,0.233
18,RQHF,0.231
19,RQRG,0.97
20,RQWG,0.877
21,RQHG,1.01
22,RQHK,≤ 0.2
23,RQDD,≤ 0.2
24,RQDG,0.93
25,RQDH,≤ 0.2

row,Variant,one-hybrid fitness for binding parS DNA
1,WATG,≤ 0.2
2,TFEV,≤ 0.2
3,KKQL,≤ 0.2
4,VEMW,0.21
5,SPRE,≤ 0.2
6,VHIS,≤ 0.2
7,HAND,≤ 0.2
8,MQAL,≤ 0.2
9,RQLG,0.982
10,RQQN,0.469
11,RQYH,≤ 0.2
12,RQLD,≤ 0.2
13,RQLH,≤ 0.2
14,RQYD,≤ 0.2
15,RQNF,0.216
16,RQNM,0.325
17,RQQG,0.99
18,RQNG,1.01
19,RQQH,≤ 0.2
20,RQYG,0.994
21,YEKG,≤ 0.2
22,MTTE,≤ 0.2
23,PMRC,≤ 0.2
24,TKTN,≤ 0.2
25,ESQE,≤ 0.2

row,Variant,one-hybrid fitness for binding parS DNA
1,PCYG,≤ 0.2
2,FVTS,≤ 0.2
3,VWVK,≤ 0.2
4,TAGS,≤ 0.2
5,QLHQ,≤ 0.2
6,GGAM,≤ 0.2
7,MKCT,≤ 0.2
8,RQGF,0.234
9,RQGG,0.945
10,RQCY,0.412
11,RQCR,≤ 0.2
12,RQCG,0.97
13,RQGQ,≤ 0.2
14,RQSG,0.984
15,RQSD,≤ 0.2
16,RQSH,≤ 0.2
17,NETE,≤ 0.2
18,YGVD,≤ 0.2
19,VVSY,≤ 0.2
20,LSGR,≤ 0.2
